# Assay results from PubChem BioAssay (NCATS).
# Values joined by “and” are separate entries in the source; they are usually repeats but may differ in a detail not shown here. Equal values may be shown once. Results filed as inconclusive are left out. A call without a number means that no potency is given here. Active and inactive are the calls of the source. Calls come from the whole dose curve; as a rule, active = well fitted inhibition curve with a large enough effect; inconclusive = small, poorly fitted or top-dose-only effect; inactive = flat fitted curve, though single readings scatter.
# Tested on: MCC-26
# Assay: qHTS assay to identify novel small-molecules to repurpose for Merkel cell carcinoma treatment (AID 1296009); note: nearly all actives have a fitted effect of over 60% in size
# Conditions: MCC and control cell lines, CellTiter-Glo viability, 72 h; series mostly up to 46 µM
# Excerpt: MCC is a rare and aggressive neuroendocrine skin cancer with limited treatment options. Approximately 80% of MCCs have the Merkel cell polyomavirus (MCPyV) DNA integrated into the host genome (virus-positive: VP-MCC) and viral oncogenes drive oncogenesis. The remaining MCCs are virus-negative (VN-MCC) and are caused by UV mutagenesis. To identify novel treatments for VP-MCC and/or VN-MCC we screened three VP-MCC cell lines (WAGA, MKL-1, MKL-2), three VN-MCC cell lines (MCC-13, MCC-26, UISO), and four immortalized, non-transformed control cell lines (HaCaT, HEK293T, CRL7250, NIH-3T3) against ~2,400 compounds in the NCGC Pharmaceutical Collection (NPC) and ~1,900 compounds in the Mechanism Interrogation PlatE (MiPE). Using cell viability as a readout (CellTiter-Glo assay) we found both overlapping and distinct drugs that can be repurposed for the treatment of VP-MCC and VN-MCC.
# A high-throughput screen was conducted in 1536-well white flat bottom plates (Corning) on a Kalypsys robotic system. Cell lines WAGA, MKL-1, MKL-2, MCC-13, MCC-26, UISO, HaCaT, HEK293T, CRL7250, and NIH-3T3 were screened against 2 small molecule annotated drug libraries NPC and MIPE in dose response (8 and 11 pt. respectively) measuring cell viability after 72 hours of incubation. […] A 1,536 pintool (Kalypsys) was used to transfer 23 nL of compound in DMSO to the 1,536-well assay plates. After 72 hr incubation at 37 degree celsius, 2.5 uL of CellTiter-Glo (Promega) was dispensed into each well using a BiorapTR. Plates were incubated at room temperature for 10 min, transferred to a ViewLux (PerkinElmer) and the luminescence was recorded using an exposure time of 2 seconds. Relative luminescence units (RLUs) were normalized to in-plate controls (no cells as a positive (cytotoxicity) control, DMSO as negative control) and the normalized data was processed using NCATS in-house software.
# Potency is the fitted concentration of half-maximal effect.
row,SMILES,Potency
1,CCOc1cc(N)c(Cl)cc1C(=O)NCC1CN(Cc2ccc(F)cc2)CCO1 (stereo not given),inactive
2,CO[C@@H]1[C@@H](OC(N)=O)[C@@H](O)[C@H](Oc2ccc3c(O)c(NC(=O)c4ccc(O)c(CC=C(C)C)c4)c(=O)oc3c2C)OC1(C)C,inactive
3,Cc1cccc(Nc2ccncc2S(=O)(=O)NC(=O)NC(C)C)c1,inactive
4,CCn1cc(C(=O)O)c(=O)c2cc(F)c(N3CCNCC3)cc21,inactive
5,Cc1noc(NS(=O)(=O)c2ccc(N)cc2)c1C,inactive
6,CN(C)c1ccc(C(=C2C=CC(=[N+](C)C)C=C2)c2ccc(N(C)C)cc2)cc1,7.5 µM (active) and 4.69 µM (active)
7,COC(=O)Nc1nc2ccc(S(=O)c3ccccc3)cc2[nH]1 (stereo not given),inactive
8,CCN(CC)CC#CCOC(=O)C(O)(c1ccccc1)C1CCCCC1 (stereo not given),inactive
9,CC(C(=O)O)c1ccc2c(c1)CC(=O)c1ccccc1S2 (stereo not given),inactive
10,CCOCC(O)COc1ccc(NC(=O)CC[S+](C)C)cc1 (stereo not given),inactive
11,CC(=O)[C@H]1CC[C@H]2[C@@H]3CCC4=CC(=O)CC[C@]4(C)[C@H]3CC[C@]12C,inactive
12,CN(C)CCc1c[nH]c2ccc(CS(=O)(=O)N3CCCC3)cc12,inactive
13,COc1ccc2cc3[n+](cc2c1OC)CCc1cc2c(cc1-3)OCO2,inactive
14,Nc1ccc(S(=O)(=O)Nc2ccccn2)cc1,inactive
15,O=NN(CCCl)C(=O)NC1CCCCC1,inactive
16,C[C@]12C=CC(=O)C=C1CC[C@@H]1[C@@H]2C(=O)C[C@@]2(C)[C@H]1CC[C@]2(O)C(=O)CO,inactive
17,CC(C)(C#N)c1cc(Cn2cncn2)cc(C(C)(C)C#N)c1,inactive
18,COc1ncnc(NS(=O)(=O)c2ccc(N)cc2)c1OC,inactive
19,CCOC(=O)[C@H](CCc1ccccc1)N[C@H]1CCc2ccccc2N(CC(=O)O)C1=O,inactive
20,COc1cc2c(Nc3ccc(Br)cc3F)ncnc2cc1OCC1CCN(C)CC1,inactive

row,SMILES,Potency
1,COc1cccc(N(C)C(=S)Oc2ccc3c(c2)CCCC3)n1,inactive
2,CC1=CC(=O)c2ccccc2C1=O,inactive
3,CCc1c2c(nc3ccc(OC(=O)N4CCC(N5CCCCC5)CC4)cc13)-c1cc3c(c(=O)n1C2)COC(=O)[C@]3(O)CC,16.8 µM (active)
4,S=P(N1CC1)(N1CC1)N1CC1,inactive
5,CS(=O)(=O)c1ccc([C@@H](O)[C@@H](CO)NC(=O)C(Cl)Cl)cc1,inactive
6,COc1ccc(C(=O)CC(=O)c2ccc(C(C)(C)C)cc2)cc1,inactive
7,CNS(=O)(=O)Cc1ccc2[nH]cc(CCN(C)C)c2c1,inactive
8,CCCCc1oc2ccc(NS(C)(=O)=O)cc2c1C(=O)c1ccc(OCCCN(CCCC)CCCC)cc1,inactive
9,CNCC[C@H](Oc1cccc2ccccc12)c1cccs1,inactive
10,CCN[C@H]1C[C@H](C)S(=O)(=O)c2sc(S(N)(=O)=O)cc21,inactive
11,O=C(N[C@H](CO)[C@H](O)c1ccc([N+](=O)[O-])cc1)C(Cl)Cl,inactive
12,O=C(O)c1cn(C2CC2)c2cc(N3CCNCC3)c(F)cc2c1=O,inactive
13,NC1(c2ccc(-c3nc4ccn5c(=O)[nH]nc5c4cc3-c3ccccc3)cc2)CCC1,inactive
14,Cc1ccc(S(=O)(=O)N[C@@H](Cc2ccccc2)C(=O)CCl)cc1,inactive
15,O=S(=O)(O)CCS,inactive
16,COc1ccc2c(c1)c(CC(=O)OCC(=O)O)c(C)n2C(=O)c1ccc(Cl)cc1,inactive
17,COc1ccc(-c2ccc3cc(C(=O)O)ccc3c2)cc1C12CC3CC(CC(C3)C1)C2,inactive
18,NC(=O)N1c2ccccc2CC(=O)c2ccccc21,inactive
19,Nc1nc(=S)c2[nH]cnc2[nH]1,20.9 µM (active)
20,COc1nc(N)nc2c1ncn2[C@@H]1O[C@H](CO)[C@@H](O)[C@@H]1O,inactive
